For 13 sequences, binding signal results are on record in PMC5700166.

Where a chain is given by its changes, count along the chain named.

Common to all, as to test: protein-binding microarray (PBM); PBM: ~300 nM protein, 6 mM HEPES pH 7.8, 80 mM KCl, 0.5 mM EDTA, 0.5 mM EGTA, 6% glycerol, 35 ng/ul poly-dIdC, 1% milk, 1 h, room temperature; Ap Aiptasia and Nv Nematostella (sea anemones) / Co Capsaspora / Aq Amphimedon (sponge) / Dm Drosophila / Hu human; RHD is the Rel homology domain; high values mean tight binding
Common to all, as to conditions: dsDNA, one strand shown

One experiment deals with T1, GST-Ap-NF-kB RHD (Exaiptasia pallida (Aiptasia), UniProt A0A913YAJ5 2-422).
T1 sequence: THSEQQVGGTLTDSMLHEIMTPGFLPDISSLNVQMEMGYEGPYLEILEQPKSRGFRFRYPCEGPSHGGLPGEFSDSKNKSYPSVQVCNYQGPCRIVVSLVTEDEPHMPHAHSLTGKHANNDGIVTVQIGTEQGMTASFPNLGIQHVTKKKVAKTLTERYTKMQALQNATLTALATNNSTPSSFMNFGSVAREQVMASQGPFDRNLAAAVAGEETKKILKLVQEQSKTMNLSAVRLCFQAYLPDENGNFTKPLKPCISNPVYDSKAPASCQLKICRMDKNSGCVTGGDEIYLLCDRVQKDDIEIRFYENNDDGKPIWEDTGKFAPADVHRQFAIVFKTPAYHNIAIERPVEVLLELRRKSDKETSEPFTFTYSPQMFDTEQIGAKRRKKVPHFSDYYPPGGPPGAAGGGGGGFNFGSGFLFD

For experiment [1], the target named is T2, GST-Nv-NF-kB (Cys allele) (Nematostella vectensis, UniProt E5G601 2-411).
T2 sequence: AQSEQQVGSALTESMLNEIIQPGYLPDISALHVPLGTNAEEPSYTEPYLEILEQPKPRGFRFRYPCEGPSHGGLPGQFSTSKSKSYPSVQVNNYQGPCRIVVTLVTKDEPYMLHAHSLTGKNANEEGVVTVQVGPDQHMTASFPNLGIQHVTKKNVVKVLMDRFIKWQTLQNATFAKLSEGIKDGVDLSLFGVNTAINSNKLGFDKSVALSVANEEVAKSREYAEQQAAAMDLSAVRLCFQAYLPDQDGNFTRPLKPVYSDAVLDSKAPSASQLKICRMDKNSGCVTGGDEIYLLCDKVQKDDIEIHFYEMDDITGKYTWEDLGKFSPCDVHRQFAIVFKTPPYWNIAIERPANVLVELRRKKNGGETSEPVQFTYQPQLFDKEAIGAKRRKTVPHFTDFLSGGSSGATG

The target in experiment [2] is T3, GST-Nv-NF-kB (Ser allele) (Nematostella vectensis, UniProt A7UNT2 2-411).
T3 sequence: T2 sequence with Q21R, C66S, S207N, E215Q, V217A, E225K, A268E, D399E

For the next experiment, the target named is T4, GST-Dm-Relish (Drosophila melanogaster, UniProt Q94527 99-473).
T4 sequence: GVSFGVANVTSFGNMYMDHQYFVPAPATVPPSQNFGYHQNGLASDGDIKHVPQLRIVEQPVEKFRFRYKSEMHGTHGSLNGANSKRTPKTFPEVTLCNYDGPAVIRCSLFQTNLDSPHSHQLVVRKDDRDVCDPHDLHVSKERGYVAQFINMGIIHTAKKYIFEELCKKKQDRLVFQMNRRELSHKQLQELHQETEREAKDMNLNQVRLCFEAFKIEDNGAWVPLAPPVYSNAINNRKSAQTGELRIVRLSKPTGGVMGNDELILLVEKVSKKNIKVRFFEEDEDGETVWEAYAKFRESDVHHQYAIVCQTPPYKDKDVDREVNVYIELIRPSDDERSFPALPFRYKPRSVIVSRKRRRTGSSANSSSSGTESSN

The target of the next experiment is T5, GST-Aq-NF-kB (Amphimedon queenslandica, UniProt A9Y5G7 2-389).
T5 sequence: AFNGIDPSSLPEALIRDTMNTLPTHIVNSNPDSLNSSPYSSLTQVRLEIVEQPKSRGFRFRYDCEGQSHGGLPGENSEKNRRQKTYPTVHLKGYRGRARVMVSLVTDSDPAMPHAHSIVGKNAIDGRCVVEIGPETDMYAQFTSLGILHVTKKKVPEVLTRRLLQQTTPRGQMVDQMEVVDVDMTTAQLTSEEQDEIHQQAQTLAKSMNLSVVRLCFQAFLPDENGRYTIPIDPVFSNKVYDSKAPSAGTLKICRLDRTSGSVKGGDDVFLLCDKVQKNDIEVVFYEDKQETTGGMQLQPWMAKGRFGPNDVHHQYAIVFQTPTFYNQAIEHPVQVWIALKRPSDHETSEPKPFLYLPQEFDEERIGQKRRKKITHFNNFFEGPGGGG

The target of the next experiment is T6, GST-Co-NF-kB (Capsaspora owczarzaki, UniProt F1ARL5 200-546).
T6 sequence: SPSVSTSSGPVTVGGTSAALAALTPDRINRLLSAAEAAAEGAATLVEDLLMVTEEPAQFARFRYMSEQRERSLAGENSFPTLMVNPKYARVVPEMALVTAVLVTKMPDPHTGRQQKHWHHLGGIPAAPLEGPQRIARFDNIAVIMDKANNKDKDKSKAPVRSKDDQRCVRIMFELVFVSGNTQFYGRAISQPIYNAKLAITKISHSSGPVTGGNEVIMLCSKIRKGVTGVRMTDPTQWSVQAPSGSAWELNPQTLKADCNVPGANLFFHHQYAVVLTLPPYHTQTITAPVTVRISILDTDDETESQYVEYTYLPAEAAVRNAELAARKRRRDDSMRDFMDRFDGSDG

As for “CCGATTAACATCAGGGAAGGACCTGATGTTAATCGGGTCTTGATTCGCTTGACGCTGCTG”, the binding signal with GST-Ap-NF-kB RHD is 1.78 z-score; in experiment [1] it was 2.28 z-score; in experiment [2], 1.09 z-score; with GST-Dm-Relish, 4.44 z-score; with GST-Aq-NF-kB it was 3.91 z-score.

As to “CCGATTAACATCACGGTAATCCCTGATGTTAATCGGGTCTTGATTCGCTTGACGCTGCTG”, the binding signal with GST-Ap-NF-kB RHD came to 4.31 z-score; in experiment [1], 1.91 z-score; in experiment [2] it was 1.84 z-score; with GST-Dm-Relish, 5.6 z-score; with GST-Aq-NF-kB it was 4.77 z-score.

For the sequence “CCGATTAACATCAAAAAACTACCTGATGTTAATCGGGTCTTGATTCGCTTGACGCTGCTG”, the binding signal is 2.29 z-score with GST-Ap-NF-kB RHD; 3 z-score in experiment [1]; 7.62 z-score in experiment [2]; 6.2 z-score in the experiment with GST-Dm-Relish; 3.57 z-score with GST-Aq-NF-kB.

As for “CCGATTAACATCAAGGGAAAAATTGATGTTAATCGGGTCTTGATTCGCTTGACGCTGCTG”, the binding signal in the experiment with GST-Ap-NF-kB RHD turned out to be 3.76 z-score; in experiment [1], 6.35 z-score; in experiment [2], 7 z-score; in the experiment with GST-Co-NF-kB, 5.22 z-score; in the experiment with GST-Dm-Relish it was 1.89 z-score; with GST-Aq-NF-kB, 5.11 z-score.

For the sequence “CCGATTAACATCAAATCGGGAAATGATGTTAATCGGGTCTTGATTCGCTTGACGCTGCTG”, the binding signal with GST-Ap-NF-kB RHD turned out to be 1.42 z-score; in experiment [1], 3.49 z-score; in the experiment with GST-Co-NF-kB, 2 z-score; with GST-Aq-NF-kB it was 1.61 z-score.

Turning to “CCGATTAACATCAGGGGAAAGCATGATGTTAATCGGGTCTTGATTCGCTTGACGCTGCTG”, the binding signal in the experiment with GST-Ap-NF-kB RHD stood at 5.49 z-score; in experiment [1], 6.83 z-score; in experiment [2], 8.3 z-score; in the experiment with GST-Co-NF-kB, 6.79 z-score; in the experiment with GST-Dm-Relish it was 2.4 z-score; with GST-Aq-NF-kB, 4.54 z-score.

With “CCGATTAACATCAGGGGAGATTATGATGTTAATCGGGTCTTGATTCGCTTGACGCTGCTG”, the binding signal turned out to be 6.83 z-score with GST-Ap-NF-kB RHD; 5.48 z-score in experiment [1]; 6.7 z-score in experiment [2]; 5.91 z-score with GST-Co-NF-kB; 2.68 z-score with GST-Dm-Relish; 4.52 z-score in the experiment with GST-Aq-NF-kB.

Take “CCGATTAACATCAATAAAGTCCCTGATGTTAATCGGGTCTTGATTCGCTTGACGCTGCTG”: the binding signal came to 5.45 z-score in the experiment with GST-Ap-NF-kB RHD; 7.06 z-score in experiment [1]; 7.32 z-score in experiment [2]; 6.49 z-score with GST-Dm-Relish; 5.67 z-score with GST-Aq-NF-kB.

Regarding “CCGATTAACATCATGGGAAGGTTTGATGTTAATCGGGTCTTGATTCGCTTGACGCTGCTG”, the binding signal with GST-Ap-NF-kB RHD came to 1.34 z-score; in experiment [1] it was 1.55 z-score; with GST-Co-NF-kB, 2.28 z-score; with GST-Aq-NF-kB it was 1.66 z-score.

Consider “CCGATTAACATCAAATGTGGGAATGATGTTAATCGGGTCTTGATTCGCTTGACGCTGCTG”, for which the binding signal came to 1.11 z-score with GST-Ap-NF-kB RHD, 1.53 z-score in experiment [1], 3.07 z-score with GST-Co-NF-kB and 2.21 z-score with GST-Aq-NF-kB.

On to “CCGATTAACATCAAAGATTTCCCTGATGTTAATCGGGTCTTGATTCGCTTGACGCTGCTG”, for which the binding signal in the experiment with GST-Ap-NF-kB RHD amounted to 4.23 z-score; in experiment [1], 6.33 z-score; in experiment [2], 7.19 z-score; in the experiment with GST-Co-NF-kB, 4.84 z-score; with GST-Dm-Relish it was 2.9 z-score; with GST-Aq-NF-kB, 5.13 z-score.

For “CCGATTAACATCACATGGGAAACTGATGTTAATCGGGTCTTGATTCGCTTGACGCTGCTG”, the binding signal turned out to be 1.24 z-score with GST-Ap-NF-kB RHD, 2.14 z-score in experiment [1], 2.48 z-score with GST-Co-NF-kB and 1.58 z-score in the experiment with GST-Aq-NF-kB.

In the case of “CCGATTAACATCAACCCCCCCCTTGATGTTAATCGGGTCTTGATTCGCTTGACGCTGCTG”, the binding signal with GST-Ap-NF-kB RHD turned out to be 4.76 z-score; in experiment [1] it was 4 z-score; in experiment [2], 3.93 z-score; in the experiment with GST-Co-NF-kB, 5.09 z-score; with GST-Dm-Relish it was 4.91 z-score; with GST-Aq-NF-kB it was 4.47 z-score.
